According to PubChem BioAssay (NCI):
Values joined by “and” are separate entries in the source; they are usually repeats but may differ in a detail not shown here. Identical values can stand only once. The panel holds about 83,000 compounds, 20% with a hit somewhere; the sample as a whole holds those more often.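 Single-concentration screen, 48 h exposure, 96-well plates. Endpoint: percent growth. Below 10 = active.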 Active and inactive are the calls of the source.

system: NCI-H226 lung; assay: NCI-60 one-dose screen, 48 h (100 = growth as untreated, 0 = no growth, -100 = all killed); conditions: 10 µM

Compound | growth
CC/C(=C(\c1ccc(O)cc1)c1ccc(OCCN(C)C(=O)COCCNC(=O)Cc2ccc3c(c2)CN([C@@H]2CCC(=O)NC2=O)C3=O)cc1)c1ccccc1 | 6.46% (active)
CC/C(=C(\c1ccc(O)cc1)c1ccc(OCCN(C)C(=O)CCOCCNC(=O)c2ccc3c(c2)CN([C@@H]2CCC(=O)NC2=O)C3=O)cc1)c1ccccc1 | 66.3% (inactive)
CC/C(=C(/c1ccc(O)cc1)c1ccc(OCCN(C)C(=O)COCCOCCNC(=O)c2ccc3c(c2)CN([C@@H]2CCC(=O)NC2=O)C3=O)cc1)c1ccccc1 | 65.4% (inactive)
CC/C(=C(/c1ccc(O)cc1)c1ccc(OCCN(C)C(=O)CCOCCNC(=O)Cc2ccc3c(c2)CN([C@@H]2CCC(=O)NC2=O)C3=O)cc1)c1ccccc1 | 47% (inactive)
CC/C(=C(/c1ccc(O)cc1)c1ccc(OCCN(C)C(=O)COCCOCCNC(=O)Cc2ccc3c(c2)CN([C@@H]2CCC(=O)NC2=O)C3=O)cc1)c1ccccc1 | 39.9% (inactive)
CC/C(=C(\c1ccc(O)cc1)c1ccc(OCCNC)cc1)c1ccccc1 | 74.7% (inactive)

same assay, conditions: 10 µM unless noted

Compound | growth
CC1(C)CC(=O)C2=C(C1)OC(N)=C(c1nc3ccccc3[nH]1)C2c1ccc(Cl)cc1 (configuration not stated) | 65.7% (inactive) and 123% (inactive)
COc1cc(C=O)ccc1Oc1nc(Nc2ccc(F)cc2)nc(N(C)C)n1 | 75.4% (inactive) and 81.6% (inactive)
CCC(=O)c1c2c(c3ccc4c5ccccc5ccc4n13)C(=O)c1ccccc1C2=O | 45.7% (inactive)
CCCCNC(=S)Nc1ccc(OCc2nc3ccc(Cl)cc3[nH]2)cc1 | 58.4% (inactive)
Nc1ccc(-c2ccc3ncnc(N4CCc5cc(F)c(Cl)cc54)c3c2)cn1 | 18.4% (inactive)
N#CC1=C(c2cccs2)Nc2c(c(-c3ccccc3)nn2-c2ccccc2)C12C(=O)Nc1ccc(Cl)cc12 (configuration not stated) | 51.6% (inactive)
C=CCn1c(O)c(N=Nc2nc(-c3cc4ccccc4oc3=O)cs2)c2ccccc21 | 74.2% (inactive)
Fc1ccccc1CNc1nc(SCCN2CCOCC2)nc2c1cnn2CC(Cl)c1ccc(Br)cc1 (configuration not stated) | 31.8% (inactive)
O=C(CSc1nnc(-c2ccc(-c3nc4ccc(Cl)cc4[nH]3)cc2)o1)Nc1ccccc1 | -23.7% (active)
O=C(CSc1nnc(-c2ccc(-c3nc4ccc(Cl)cc4[nH]3)cc2)o1)Nc1ccc(Cl)cc1 | -38.2% (active)
Nc1nc(-c2ccccc2)c(N=Nc2ccc(Cl)cc2Cl)s1 | -17.4% (active)
COc1c(B(O)O)cccc1-c1nc2ccc3cn[nH]c3c2c2c1CCCC2 | 49.5% (inactive)
Nc1nn2c(-c3cc4cc(Br)ccc4oc3=O)ccnc2c1N=Nc1ccccc1 | -55.6% (active)
O=C1/C(=C/c2cnc(-c3ccccc3)s2)SC(=S)N1Cc1ccc2c(c1)OCO2 | 75.6% (inactive)
O=C(c1ccc(O)cc1)C1[C@H](c2ccc(Cl)cc2)[C@@H](c2ccccc2)NC12C(=O)Nc1ccc(Br)cc12 (some centres not stated) | -54.7% (active)
COC(=O)c1cc(C(=O)C(C)(C)C)n2c3ccccc3c3ccccc3c12 | 100% (inactive)

Compound | growth
COc1ccc2[nH]c(O)c(N=Nc3nc(-c4ccccc4)cs3)c2c1 | 11.2% (inactive)
CC1CCc2c(sc3nc(SCC(=O)c4cccc([N+](=O)[O-])c4)n(-c4ccccc4)c(=O)c23)C1 (configuration not stated) | 66.6% (inactive)
C=CCSc1nnc(-c2ccc(-c3nc4ccc(Cl)cc4[nH]3)cc2)o1 | 103% (inactive)
O=C(Nc1nc2ccccc2s1)Nc1ccccc1Cl | 31.5% (inactive)
CC[C@@]12CC(C(=O)OC)=C3Nc4cc5c(cc4[C@@]34CCN(C[C@H]3O[C@H]31)[C@@H]24)[C@@H]1[C@H](O5)[C@@H](O)[C@@]2(CC)CC(C(=O)OC)=C3Nc4cc(O)ccc4[C@@]34CCN1[C@@H]24 | -50.9% (active)
CCOc1ccccc1NC(=O)N/C(N)=N/c1nc2ccccc2s1 | 33.9% (inactive)
COc1sc(/C=N/NC(=O)c2[nH]c3ccc(Br)cc3c2-c2ccccc2)cc1Cl | -17.8% (active)
COc1cc(CNC(=O)C[C@H](C)CCC=C(C)C)ccc1OCc1cn(-c2ccccc2Cl)nn1 | 59.7% (inactive)
COc1ccc(-c2cc(C(=O)OCc3ccc(Br)cc3)nn2-c2ccc(S(C)(=O)=O)cc2)cc1OC | 82% (inactive)
N#CC1=C(c2ccco2)Nc2c(c(-c3ccccc3)nn2-c2ccccc2)C12C(=O)Nc1ccc(Br)cc12 (configuration not stated) | 67.2% (inactive)
N/C(=N\c1nc2ccc([N+](=O)[O-])cc2s1)NC(=O)Nc1ccccc1Cl | 23.7% (inactive)
S=C(Nc1ccccc1)Nc1ccc(OCc2nc3ccc(Cl)cc3[nH]2)cc1 | 97.5% (inactive)
COc1ccc(N=Nc2c(N)nn3c(N)c(C#N)c(-c4ccc(C)cc4)nc23)cc1 | 54.7% (inactive)
O=C(NC(=S)N1CCN(c2ncnc3c2cnn3-c2ccccc2)CC1)c1ccc(F)cc1 | 84.9% (inactive)
Cc1cccc(C)c1Nc1nnc(-c2c[nH]c3ccccc23)o1 | 78.9% (inactive)
